Common to all, as to assay type: functional
The target of test [1] is Solute carrier family 2, facilitated glucose transporter member 1 (Homo sapiens) (UniProt P11166). Description: ST_JUDE_LEISH: Cytotoxicity at 2uM final concentration against transgenic Leishmania Mexicana promastigotes LmGLUT1 that are glucose transport deficient and complemented with the human glucose transporter GLUT1. Activity is measured by DNA content using SYBR green in vitro.

Test [2] deals with Hexose transporter 1 (Plasmodium falciparum) (UniProt O97467). Description: ST_JUDE_LEISH: Cytotoxicity at 2uM final concentration against transgenic Leishmania Mexicana promastigotes LmPfHT that are glucose transport deficient and complemented with the Plasmodium falciparum hexose transporter. Activity is measured by DNA content using SYBR green in vitro.
Test [3] addresses Glucose transporter (Leishmania mexicana) (UniProt O61059). Description: ST_JUDE_LEISH: Cytotoxicity at 2uM final concentration against transgenic Leishmania Mexicana promastigotes LmGT2 that are glucose transport deficient and complemented with the L. Mexicana glucose transporter 2. Activity is measured by DNA content using SYBR green in vitro.

The source of these data is ChEMBL document CHEMBL3433997, “St. Jude Leishmania screening dataset” (2016).

Molecules are shown by their SMILES.

Chain of Solute carrier family 2, facilitated glucose transporter member 1 (Homo sapiens) (P11166 whole entry): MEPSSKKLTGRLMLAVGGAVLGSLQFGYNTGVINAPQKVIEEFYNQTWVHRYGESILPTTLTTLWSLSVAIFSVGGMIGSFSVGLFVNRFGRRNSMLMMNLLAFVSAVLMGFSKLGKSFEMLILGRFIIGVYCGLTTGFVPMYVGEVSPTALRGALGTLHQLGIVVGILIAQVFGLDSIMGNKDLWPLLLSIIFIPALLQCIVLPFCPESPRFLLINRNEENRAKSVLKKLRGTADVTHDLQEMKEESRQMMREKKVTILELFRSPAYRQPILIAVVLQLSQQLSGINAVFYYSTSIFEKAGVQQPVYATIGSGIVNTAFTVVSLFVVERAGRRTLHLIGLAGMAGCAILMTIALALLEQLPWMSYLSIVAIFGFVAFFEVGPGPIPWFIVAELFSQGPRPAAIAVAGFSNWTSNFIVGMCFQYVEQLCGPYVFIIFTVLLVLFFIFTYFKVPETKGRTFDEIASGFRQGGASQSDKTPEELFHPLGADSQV

As a reminder, the inhibition is the relative decrease from the control value, in per cent. For the compound `O=C(NCCCCN1CCC2c3cccc(O)c3CCC21)c1ccc(-c2ccccc2)cc1` (stereo unspecified), the values for the inhibition in test [1], in test [2] and in test [3] were 6.05%, 5.38% and 3.69%, respectively.

For the compound `CCCc1cc(C(=O)N[C@@H](Cc2ccccc2)[C@H](O)CNC2CCOCC2)c(F)c(N2CCCCS2(=O)=O)c1`, the results for the inhibition in test [1], in test [2] and in test [3] were 4.76%, 5.47% and 6.25%, respectively.

Regarding `CN1CCCc2cc(NC(=O)C=Cc3ccc(-c4ccc(F)cc4F)o3)ccc2C1`, the figures for the inhibition in test [1], in test [2] and in test [3] were 6.23%, 5.24% and 8.04%, respectively.

With `Nc1nc(N)c2c(Cl)c(N3CCOCC3)ccc2n1`, the inhibition in test [1] came out at 36.1%; in test [2] it was 39.5%; in test [3], 34.6%.

Take `Cc1cccc2nc(-c3ccc(-c4ccc(NC(=O)Nc5ccc(F)c(F)c5F)cc4)cc3)[nH]c12`: the inhibition came to 8.48% in test [1], 8.02% in test [2] and 7.14% in test [3].

On to `COc1cc(Cc2cnc(N)nc2N)cc(OC(C)C)c1OC`, for which the inhibition in test [1] was -0.55%; in test [2], 0.72%; in test [3] it was -0.54%.

`Cc1cc(N(C)C)nc(Nc2ccc(NC(=O)c3ccc(F)cc3)cc2)n1`: the results for the inhibition in test [1], in test [2] and in test [3] were 5.57%, 8.06% and 3.85%, respectively.

With `COc1ccc2nccc(N3CCC(SCCNCc4cc5c(cn4)OCCO5)C3)c2n1` (stereo unspecified), the inhibition in test [1] is 0.61%; in test [2], 0.85%; in test [3], -2.04%.

Turning to `O=C(Nc1ccc(S(=O)(=O)N2CCCC2)cc1)c1cc(-c2cccnc2)nc2ccc(Cl)cc12`, the results for the inhibition in test [1], in test [2] and in test [3] were 7.34%, 2.97% and 3.06%, respectively.

As to `CCN(CC)CCN(Cc1ccc(-c2ccc(C(F)(F)F)cc2)cc1)C(=O)Cn1c(CCc2cccc(F)c2F)c(C)c(=O)c2ccccc21`, the inhibition in test [1] is 1.84%; in test [2], 1.5%; in test [3], 3.04%.

`COc1ccc2ncc(F)c(CCN3CC(O)C(CNCc4ccc5c(c4)OCCO5)C3)c2n1` (stereo unspecified): the figures for the inhibition in test [1], in test [2] and in test [3] were 6.54%, 4.38% and -0.93%, respectively.

As for `CC(=O)Nc1ccc(C(=O)Nc2cccc(-c3csc(-c4nc5ccccc5[nH]4)c3)c2)cn1`, the inhibition in test [1] was 0.54%; in test [2] it was 1.56%; in test [3], -0.51%.
